# This is a sample that favours compounds with a hit; in the whole collection about 8.1% have one here.
# RORg inh = qHTS for inhibitors of ROR gamma transcriptional activity; 5.4% of 310,000 active; Drosophila S2 Gal4-RORgamma UAS-luciferase reporter, 20 h; Nuclear receptor ROR-gamma (Mus musculus), P51450; Potency, µM (doses to about 53.6 µM), for the others: at the top dose activity change, negative = inhibition, most hits filed as inhibitors; also: % is scaled to controls: 0 for no effect and ±100 for the full control effect; nearly all actives have a fitted effect of over 60% in size
#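 Luciferase reporter read in Schneider cells carrying Gal4-RORγ (mouse) and UAS-Photinus luciferase; cells given compound 1 h before 700 uM copper sulfate induction, then incubated 20 h at ambient temperature.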
# ClpP mod = qHTS Assay for Activators of ClpP | purified B. subtilis ClpP, FRET peptide cleavage, 20 min | Potency, µM (titrated, usually from 57.5 µM), without a hit: at the top dose activity change, negative = active | 1.9% of 340,000 active; active = well fitted falling curve with a large enough effect; inconclusive = small, poorly fitted or top-dose-only effect; inactive = no such curve, though single readings can be large or run the other way; also: the source files actives as falling curves though it sought activators and does not explain the sign; nearly all actives have a fitted effect of over 65% in size
#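 Purified B. subtilis ClpP, 10 microg/mL final in Tris/HCl pH8 with KCl, BSA, glycerol and Tween-20, cleaved an Abz/nitrotyrosine-quenched decapeptide. Fluorescence (ex 320, em 430) was read at 0 and 20 min at room temperature. Delta was normalized to 5.8 microM ADEP and DMSO/no-enzyme controls.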
# Epigenetic derep = Quantitative High-Throughput Screen for Regulators of Epigenetic Control | Potency, µM (top dose mostly 53.9 µM), for inactives: at the top dose GFP activation, most hits filed as activators | murine LDR cells, GFP reporter derepression, 30 h | 0.2% of 280,000 active; also: % of control where 0% means no effect; nearly all actives have a fitted effect of over 60% in size
#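 Reporter derepression read as number of fluorescent GFP-positive objects, 20-120 um in size, counted by laser-scanning cytometer. Mouse LDR line with an epigenetically silenced CMV-GFP locus; compound incubation 30 h, 37 C.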
# Sfp inh = qHTS Assay for Inhibitors of Bacillus subtilis Sfp phosphopantetheinyl transferase (PPTase) | 4'-phosphopantetheinyl transferase ffp (Bacillus subtilis), Q9F4F7 | Biochemical Sfp PPTase activity, qHTS | Potency, µM, for inactives: largest response in the series, negative = inhibition, actives largely listed as inhibitors | 3.5% of 310,000 active;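 also: the enzyme is Sfp with the accession as filed and its product quenches rhodamine fluorescence; 0% = enzyme reaction without inhibitor and -100% = no enzyme wells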
#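 With Hepes-Na pH 7.6 buffer containing 10 mM MgCl2, Sfp (15 nM) modified BHQ-2-YbbR (12.5 uM) using rhodamine-CoA (5 uM). Two reads 30 minutes apart at 525/598 nm yielded each well's rate.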
# VP16 counter = VP16 counterscreen qHTS for inhibitors of ROR gamma transcriptional activity. AID 2546, 2010. 3.5% of 310,000 active. Drosophila S2 Gal4-VP16 UAS-luciferase, luminescence, 20 h. Potency, µM (top dose mostly 53.6 µM), inactives show at the top dose activity, negative = inhibition, most hits filed as inhibitors;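 also: Gal4-VP16 expression switched on by copper sulfate through the metallothionein promoter; % is scaled to controls: 0 for no effect and ±100 for the full control effect; nearly all actives have a fitted effect of over 50% in size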
# PINK1 expr mod = A Quantitative High throughput Screen to Identify Chemical Modulators of PINK1 Expression. Potency, µM (highest dose often 76.6 µM), without a hit: top-dose activation (PINK1 increase), hits mostly activators. 0.2% of 410,000 active. PINK1 immunofluorescence, high-content cytometry, 24 h; active = well fitted activation curve with a large enough effect; inconclusive = small, poorly fitted or top-dose-only effect; cell line not stated here; also: % of control where 0% means no effect; nearly all actives have a fitted effect of over 65% in size
#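 PINK1 protein, normally rapidly degraded, was detected by immunofluorescence after 24 hour compound treatment of a stable cell line. Titration data (5 concentrations) came from laser-scanning cytometry, with CCCP-treated wells as controls.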
# * = called active by the depositor; ? = inconclusive; · = no result shown; [ ] = remark or other dose. Unless noted, calls follow the shape of the dose curve; as a rule, active = well fitted curve in the direction sought with a large enough effect; inconclusive = small, poorly fitted or top-dose-only effect, or another doubt; inactive = no such curve, though single readings can be large; an effect the other way counts as inactive or inconclusive. Potency is read from the fitted curve at half-maximal effect.
SMILES,RORg inh,ClpP mod,Epigenetic derep,Sfp inh,VP16 counter,PINK1 expr mod
COc1cc(/C=C2\S/C(=N/S(=O)(=O)Cc3ccccc3)NC2=O)c([N+](=O)[O-])cc1OC,23%,1%,2%,-1%,-8%,-1%
C#CCOc1c(Br)cc(/C=C2/C(=O)ON=C2C)cc1OC,9%,·,·,56µM*,-8%,2%
Fc1ccc(F)c(C2=NNC(=NCC3CCCO3)SC2)c1 (stereo unspecified),?,4%,?,45µM*,-58%,2%
CCC(CC)c1nnc(NC(=O)c2nc3nc(C)cc(C)n3n2)s1,-21%,-4%,3%,56µM*,6%,0%
CCCCNc1nc(N(C)c2ccccc2)nc(-n2ccnc2)n1,10µM*,-1%,-2%,-16%,?,0%
O=C(CSc1ccccc1)Nc1ccc(-c2nc3ccccc3[nH]2)cc1,?,-1%,1%,0%,?,2%
COc1ccc(OC)c(C2c3c(-c4ccc(Br)cc4)n[nH]c3C(=O)N2c2ccc(Cl)cc2)c1 (stereo unspecified),·,-11%,9%,·,·,?
CN(C(=O)c1cc2nc(-c3ccco3)cc(C(F)(F)F)n2n1)C1CCCCC1,-92%,-20%,-5%,50µM*,?,·
CN(Cc1nccs1)C(=O)c1cc(COc2cccc3cnccc23)on1,-34%,5%,·,17%,13µM*,1%
Cc1cc(C)nc(NN2C(=O)/C(=C/c3ccc(O)cc3)SC2=S)n1,-1%,-2%,-1%,-27%,-9%,-1%[38.3 µM]
Cc1ccc(NC(=O)CN2C(=O)CCc3cc(S(=O)(=O)N4CCOCC4)ccc32)cc1F,·,-1%,-4%,·,·,3%
COc1ccc([N+](=O)[O-])cc1/C=N/NC(=O)CNC(=O)C(c1ccccc1)c1ccccc1,?,1%,0%,-7%,?,-1%
CCOc1ccc2oc(C(=O)OCC(=O)NC3CCCC3)c(C)c2c1,·,4%,·,·,·,10%
COc1ccc(/C=N/NC(=S)Nc2cc(C(F)(F)F)ccc2Cl)cc1,0.35µM*,·,4%,10%,4µM*,1%
Cc1nc2cc(NC(=O)[C@@H]3C[C@@H](Sc4ccccn4)CN3Cc3ccccc3F)ccc2s1,·,·,·,·,·,0%
Cc1cc(C(=O)O)ccc1NCc1cccnc1,·,-1%,·,-1%,·,-1%
O=C(NCc1ccco1)c1csc(Nc2ccccc2Cl)n1,22%,-5%,0%,28µM*,-12%,-6%[38.3 µM]
CCN(CC)S(=O)(=O)c1ccc2nc(CCl)[nH]c2c1,-8%,14µM*,-5%,11%,-19%,-1%
CC(C)N1C(=O)S/C(=C\c2ccc(-c3ccc(Cl)c(C(=O)O)c3)o2)C1=O,?,-1%,·,-28%,2.5µM*,1%
COCCCNC(=O)C1CCN(c2cc(C)nc3c(-c4ccc(Cl)cc4)c(C)nn23)CC1,·,-15%,-1%,·,·,1%
COc1ccc(N2C(=O)[C@@H]3C[C@H]2CN3Cc2ccc3nccnc3c2)cc1Cl,·,·,·,·,·,0%
O=C(NC(=S)Nc1ccc(S(=O)(=O)N2CCCCCC2)cc1)c1cccs1,2.8µM*,1%,-3%,-28%,6.3µM*,7%
O=C(NCCN1C(=O)CCC1=O)c1ccncc1,5.6µM*,0%,1%,15%,-2%,-2%
COc1ccc(C(=O)C2C(=O)C(=O)N(Cc3ccco3)C2c2cccs2)cc1 (stereo unspecified),·,-3%,·,·,·,0%
CCOC(=O)c1ccc(NC(=O)CCS(=O)(=O)c2ccc(Br)s2)cc1,45%,32µM*,1%,1%,-29%,7%
CCc1ccc(N2CC(c3nc4ccccc4n3Cc3ccccc3C)CC2=O)cc1 (stereo unspecified),·,-9%,-3%,·,·,2%
Cc1cccc(S(=O)(=O)c2cn(Cc3ccccc3)c3cc(N4CCCCC4)c(F)cc3c2=O)c1,·,-11%,0%,·,·,9%

# Screening results as filed in PubChem.
